Bioassay records as filed in PubChem BioAssay.
Sampled rows, rich in hits. Any-hit rate of the full collection: about 3.4%.
ADAM17 inh – ADAM17 inhibition, QFRET primary screen; P78536; inhibition, % at 6.95 µM; 0.83% of 370,000 active; recombinant ADAM17, EDANS/DABCYL FRET peptide cleavage;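 active = inhibition above the mean of compounds lying between control limits plus 3 SD, set per campaign, cut at about 8.5% in these data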
Target sequence (P78536 215-824 limits assumed): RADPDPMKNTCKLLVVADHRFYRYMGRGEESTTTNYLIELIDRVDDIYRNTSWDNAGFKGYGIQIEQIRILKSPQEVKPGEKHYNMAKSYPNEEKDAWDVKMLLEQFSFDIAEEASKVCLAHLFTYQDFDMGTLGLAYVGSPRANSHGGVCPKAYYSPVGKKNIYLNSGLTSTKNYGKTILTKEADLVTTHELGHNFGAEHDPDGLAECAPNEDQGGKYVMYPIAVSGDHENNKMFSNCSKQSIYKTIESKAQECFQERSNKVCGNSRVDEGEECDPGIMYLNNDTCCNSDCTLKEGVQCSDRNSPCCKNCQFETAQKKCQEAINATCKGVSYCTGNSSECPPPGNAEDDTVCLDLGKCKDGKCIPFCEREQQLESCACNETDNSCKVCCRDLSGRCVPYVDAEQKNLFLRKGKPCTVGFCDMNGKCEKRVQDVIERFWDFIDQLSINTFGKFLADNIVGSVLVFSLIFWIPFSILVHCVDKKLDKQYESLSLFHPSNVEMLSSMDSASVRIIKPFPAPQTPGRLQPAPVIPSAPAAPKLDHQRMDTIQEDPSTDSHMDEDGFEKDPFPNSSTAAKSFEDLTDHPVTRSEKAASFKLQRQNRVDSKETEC
KLK7 zymogen act – activates the human kallikrein-7 zymogen. purified proKLK7, EDANS-DABCYL substrate fluorescence; 100% is mature enzyme control, 0% vehicle. activation, % at 7 µM. 0.9% of 370,000 active;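 active = activation above the mean of all tested compounds plus 3 SD, computed per campaign excluding outliers beyond control limits, cut at about 13% in these data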
PLC-beta3 inh – PLC-beta3 (human) inhibition, primary screen. Q01970. Purified PLC-beta3, fluorogenic substrate, fluorescence. inhibition, % at 12.2 µM. 0.18% of 370,000 active. AID 720704; in the data active = inhibition above about 11%
ADAM10 inh – inhibitors of human ADAM10; O14672; recombinant ADAM10, EDANS/DABCYL FRET peptide cleavage, 3 h; inhibition, % at 7 µM; 0.62% of 370,000 active;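 active = inhibition above a per-campaign cutoff equal to the mean of compounds falling between control-based bounds plus 3 SD, cut at about 20% in these data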
PLCg1 inh – inhibitors of human phospholipase C gamma1 | purified PLC-gamma1, fluorogenic substrate, fluorescence | inhibition, % at 12.2 µM | 0.84% of 370,000 active | P19174; in the data active = inhibition above about 9.5%
HGIII-sPLA2 inh – Blocks human group III sPLA2 activity. Q9NZ20. inhibition, % at 12.2 µM. AID 743126. 0.56% of 370,000 active. QFRET BODIPY PC-A2 liposome hydrolysis, fluorescence;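 active = inhibition above mean plus 3 SD of compounds lying within the high and low control bounds, cut at about 19% in these data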
ADAM10 counter – counter-screen for ADAM17 exosite inhibitors: inhibitors of human ADAM10. shares compounds with ADAM17 inh. recombinant ADAM10, EDANS/DABCYL FRET peptide cleavage, 3 h. inhibition, % at 6.95 µM. 47% of 2,900 active;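 active = mean inhibition over the triplicate runs exceeds the activity threshold set in the earlier primary screen, cut at about 20% in these data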
ADAM17 confirm – human ADAM17 inhibition, confirmation | shares compounds with ADAM17 inh | recombinant ADAM17, EDANS/DABCYL QFRET peptide cleavage | inhibition, % at 6.95 µM | 65% of 2,900 active | AID 743257;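 active = mean inhibition across replicates above the hit cutoff set in the primary screen, cut at about 8.5% in these data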
Of the large screens only hits and unclear results are named; the others gave an inactive call (follow-up assays come after a bar, where shown).

COC(=O)[C@]12C[C@H](CC(=O)NCC3CCCCC3)C(=O)N(Cc3ccccc3)C1=C[C@H](COCc1ccccc1)O[C@@H]2C	none
CCC[C@H]1[C@@H](OC(=O)NCc2ccc(OC)cc2)CC[C@@]23CCCN2C(=O)CCC[C@@H]13	none (no result: KLK7 zymogen act)
Cc1ccc(C)c(S(=O)(=O)Nc2ccc(C(=O)NCCCN(C)C)cc2)c1	none
O=S1(=O)c2c(cccc2N2CCSCC2)Oc2ccccc2CN1Cc1cn(Cc2ccc(C(F)(F)F)cc2)nn1	none
C#CCNC(=O)C[C@H]1C[C@@]2(C(=O)OC)C(=C[C@H](C3CCCC3)O[C@@H]2C)N(Cc2ccc(Cl)cc2Cl)C1=O	none
CC[C@]12c3[nH]c4ccc(Cl)cc4c3CCN1C(=O)[C@@H](CC(=O)NCCC1=CCCCC1)C[C@@H]2C(=O)N1CCN(C(=O)c2ccco2)CC1	none
CCOC(=O)C1CCN(C(=O)C(C)(C)NC(=O)Nc2ccc3c(c2)CCC3)CC1	none (no result: KLK7 zymogen act)
CC1CN(S(=O)(=O)c2ccc(NC(=O)c3cc(-c4ccccc4O)n[nH]3)cc2)CC(C)O1 (configuration not stated)	ADAM17 inh 12, ADAM10 inh 24 | ADAM10 counter inactive | ADAM17 confirm 14
Cc1cccc(NC(=O)c2sc3nc(C)nc(N4CCOCC4)c3c2C)c1	none
CCN1/C(=C\C=C(C(C)=O)C(C)=O)Sc2ccccc21	ADAM17 inh 10 | ADAM10 counter inactive | ADAM17 confirm 9.1
CC(C)C[C@H](NC(=O)c1[nH]cnc1C(=O)Nc1ccccc1)C(=O)OC(C)(C)C	ADAM17 inh 14, ADAM10 inh 27 | ADAM10 counter 40 | ADAM17 confirm 20
CCN(CC)CCCNC(=S)Nc1ccc(Br)cc1	none
C=CCn1c(-c2cccs2)nc2ccccc21	none
CC(=O)Nc1ccc(OCC(=O)c2ccc(C)cc2C)cc1	ADAM17 inh 9.6 | ADAM10 counter inactive | ADAM17 confirm inactive
CCn1c(SCC(=O)Nc2ncc(C(F)(F)F)cc2Cl)nnc1-c1cccc(C)c1	ADAM17 inh 10.0 | ADAM10 counter inactive | ADAM17 confirm inactive
OC1(Cc2ccccc2)CCN(c2ncnc3sccc23)CC1	none (no result: KLK7 zymogen act)
CSc1cccc(NC(=O)CN(c2ccc(C)cc2C)S(C)(=O)=O)c1	none
O=C(Cn1c(-c2cncs2)nc2ccccc21)N1CCCCC1	none
O=C(Nc1cccc([N+](=O)[O-])c1)NC1CCCCN(Cc2cccc(Cl)c2)C1=O (configuration not stated)	none
CCC(C)(C)c1ccc(OCCCC[n+]2cccc(C)c2)c(C(C)(C)CC)c1	ADAM17 inh 9.4 | ADAM10 counter inactive | ADAM17 confirm inactive
CCOC(=O)[C@]12CCCC=C1N(Cc1ccc(OC)cc1)C(=O)[C@@H]2CC(=O)NCc1cccc(C(F)(F)F)c1	none
Nc1[nH]c(C(=O)c2ccc(Br)cc2)c(-c2ccccn2)c1C(=O)NCCc1c[nH]c2ccccc12	ADAM17 inh 8.8 | ADAM10 counter inactive | ADAM17 confirm 12
CCCc1cc(=O)oc2c3c(cc(OCC(=O)NCC4CCC(C(=O)O)CC4)c12)OC(C)(C)CC3 (configuration not stated)	none
O=C(Nc1cccc(OC(F)(F)F)c1)C1Cc2c(-c3ccc(Cl)cc3)ccnc2O1 (configuration not stated)	ADAM17 inh 10 | ADAM10 counter inactive | ADAM17 confirm inactive
CS(=O)(=O)c1ccccc1-c1nc(-c2ccc(C(F)(F)F)cc2)no1	ADAM17 inh 8.7 | ADAM10 counter inactive | ADAM17 confirm inactive
C[C@]12CCC(=O)C=C1CC[C@@H]1[C@@H]2[C@@H](O)C[C@@]2(C)[C@H]1CC[C@]2(O)C(=O)COC(=O)CCC(=O)O	ADAM17 inh 8.8 | ADAM10 counter inactive | ADAM17 confirm inactive
COc1cccc(NC(=O)CSc2nncn2N)c1	ADAM17 inh 9.7 | ADAM10 counter inactive | ADAM17 confirm inactive
Cc1ccc(/C=N/NC(=O)C2CC(=O)N(c3ccccc3)C2)s1 (configuration not stated)	ADAM17 inh 10 | ADAM10 counter inactive | ADAM17 confirm inactive
O=c1cc(-c2ccccc2Cl)oc2c(NS(=O)(=O)c3ccccc3OC(F)(F)F)ccc(O)c12	ADAM17 inh 8.9 | ADAM10 counter 34 | ADAM17 confirm 20
CCCCNC(=O)COC(=O)c1c2c(nc3ccccc13)/C(=C/c1cccs1)CC2	none
O=C(CCNS(=O)(=O)c1ccccc1C(F)(F)F)N1CCN(C(c2ccccc2)c2ccccc2)CC1	ADAM17 inh 8.9 | ADAM10 counter 30.2 | ADAM17 confirm 18.4
CC(C)(C)S(=O)N1Cc2cc(C(=O)NCc3ccc4c(c3)OCO4)nc(-c3cccc(-c4cc5ccccc5o4)c3)c2[C@@H]1CCO (some centres not stated)	none
CC(=O)c1c(C)[nH]c(C(=O)OCC(=O)Nc2ccc(C)cc2[N+](=O)[O-])c1C	none
CCCCC(=O)NC(c1cccc([N+](=O)[O-])c1)c1ccc2cccnc2c1O (configuration not stated)	ADAM17 inh 9.6 | ADAM10 counter 25 | ADAM17 confirm 17
CC12CCC(CC1=O)C2(C)C (configuration not stated)	none
Nc1cc(OC(=O)c2cccs2)nn1S(=O)(=O)c1ccccc1	none
COc1ccc(Oc2ccc(/C=C/C(=O)c3ccc(O)cc3)cc2[N+](=O)[O-])cc1	ADAM17 inh 9.6 | ADAM10 counter 38 | ADAM17 confirm 22
O=C(/C=C/c1ccc(Br)cc1)c1ccc(NC2=NCCCS2)cc1	ADAM17 inh 8.8 | ADAM10 counter 26 | ADAM17 confirm 13
COc1ccc2c(c1)[C@H]1[C@H](CO2)[C@H](c2ccccc2)[C@]2(C)C(=O)Nc3cc(F)ccc3C(=O)N12	ADAM17 inh 10.0 | ADAM10 counter inactive | ADAM17 confirm inactive
CN(C)S(=O)(=O)c1ccc(/C(O)=C2/C(=O)C(=O)N(Cc3cccnc3)C2c2ccco2)cc1 (configuration not stated)	ADAM17 inh 12 | ADAM10 counter inactive | ADAM17 confirm inactive
Cc1nn(Cc2noc(C(=O)NCc3ccccn3)n2)c(C)c1Br	ADAM17 inh 9.6 | ADAM10 counter inactive | ADAM17 confirm inactive
COC(=O)[C@]12C[C@H](CC(=O)NCCc3ccccc3OC)C(=O)N(Cc3ccco3)C1=C[C@H](C(C)(C)C)O[C@@H]2C	none
COc1ccc(NC(=O)CSc2nncn2N)c(OC)c1	none
CCC(NC(=O)c1ccc2c(ccn2Cc2cccc(-c3ccc(C(=O)O)cc3)c2)c1)c1ccccc1 (configuration not stated)	none
CCOC(=O)C1(CC2CCCCO2)CCN(C(=O)Nc2cccc(SC)c2)CC1 (configuration not stated)	ADAM17 inh 9.2 | ADAM10 counter inactive | ADAM17 confirm inactive
CC(C)CCN(C)C1CCN(C(=O)Nc2ccc(Cl)cc2)CC1	none
